Bioassay records from PubChem BioAssay.
ASK1 inh = ASK1 kinase inhibitors, primary screen, biochemical, AlphaScreen. Mitogen-activated protein kinase kinase kinase 5 (Homo sapiens), Q99683. AlphaScreen MKK6 phosphorylation by ASK1, luminescence. 22,000 tested, 0.99% active. AID 1159602, 2016. inhibition, % at 7.44 µM; in the data active means inhibition above about 35%;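 further: 0% = median of compound wells and 100% = no enzyme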
ULK1 primary = ULK1 kinase inhibitors, primary screen, biochemical, AlphaScreen; AlphaScreen Atg13 phosphorylation by ULK1, luminescence; inhibition, % at 5.96 µM; 30,000 tested, 1.9% active; AID 1259251, 2017; in the data active means inhibition above about 43%;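 further: 0% = median of compound wells and 100% = no enzyme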
Target sequence (O75385 whole entry, looked up): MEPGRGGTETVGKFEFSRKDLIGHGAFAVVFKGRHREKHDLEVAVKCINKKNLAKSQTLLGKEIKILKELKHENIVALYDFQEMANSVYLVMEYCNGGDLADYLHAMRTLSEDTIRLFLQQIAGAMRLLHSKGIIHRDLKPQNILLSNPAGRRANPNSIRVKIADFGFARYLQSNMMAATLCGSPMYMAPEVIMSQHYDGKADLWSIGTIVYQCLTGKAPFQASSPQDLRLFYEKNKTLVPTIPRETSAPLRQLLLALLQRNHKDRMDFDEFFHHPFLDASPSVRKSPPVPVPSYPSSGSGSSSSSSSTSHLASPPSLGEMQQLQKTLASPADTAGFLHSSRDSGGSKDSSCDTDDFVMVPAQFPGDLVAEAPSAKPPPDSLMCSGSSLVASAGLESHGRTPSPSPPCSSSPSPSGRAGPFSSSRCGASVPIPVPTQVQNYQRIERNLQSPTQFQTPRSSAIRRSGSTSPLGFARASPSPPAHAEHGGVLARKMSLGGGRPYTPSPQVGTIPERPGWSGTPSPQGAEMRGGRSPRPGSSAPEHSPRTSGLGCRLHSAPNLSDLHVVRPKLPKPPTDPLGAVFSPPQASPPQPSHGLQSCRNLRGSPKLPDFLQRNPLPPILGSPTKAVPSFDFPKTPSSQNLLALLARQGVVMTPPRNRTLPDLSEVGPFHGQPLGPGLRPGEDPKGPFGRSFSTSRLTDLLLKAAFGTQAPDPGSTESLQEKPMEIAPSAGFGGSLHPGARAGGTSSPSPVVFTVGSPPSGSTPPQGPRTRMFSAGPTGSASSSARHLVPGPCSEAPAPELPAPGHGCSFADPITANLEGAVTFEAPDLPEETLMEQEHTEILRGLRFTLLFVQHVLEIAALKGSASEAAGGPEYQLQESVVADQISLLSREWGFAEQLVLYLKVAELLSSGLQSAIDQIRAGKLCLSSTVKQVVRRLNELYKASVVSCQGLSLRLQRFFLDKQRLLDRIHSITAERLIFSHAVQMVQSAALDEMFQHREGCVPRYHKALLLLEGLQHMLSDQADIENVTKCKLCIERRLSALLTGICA
Numbers without * were called inactive; nt = no result given. Sampled rows, rich in hits. Any-hit rate of the full collection: about 2.5%.

SMILES	ASK1 inh	ULK1 primary
c1cc(Nc2ccc(N3CCOCC3)cc2)nc(-c2ccc(N3CCOCC3)nc2)n1	7.7	60.1*
Cc1cncc2cccc(S(=O)(=O)N3CCCN(C(=O)CN)C[C@@H]3C)c12	2.5	66.8*
Clc1cnc(Nc2ccc(-n3cnc(N4CCOCC4)n3)cc2)nc1-c1cn[nH]c1	-33.1	77.2*
c1cnc2ccc(Nc3nc4ncnc(Nc5ccc6c(c5)OCO6)c4[nH]3)cc2c1	25.3	6.9
CCCn1c(C2CCNCC2)nc(-c2ccc(Cl)c(Cl)c2)c1-c1ccnc(NC2CCCCC2)n1	2.7	-4.9
CNC(=O)c1ccccc1Nc1cc(NC(=O)Cc2cccc(F)c2)ncc1C(F)(F)F	-2.9	54.8*
COc1ccc2c(c1)CC(c1nc3c(F)cc(-c4cn[nH]c4)cc3[nH]1)CO2 (stereo not drawn)	6.4	-27.7
COc1ccc(CC(=O)Nc2cc(Nc3ccccc3C(N)=O)c(C(F)(F)F)cn2)cc1	31.7	76.1*
O=C(NC1CCN(Cc2ccccc2)CC1)c1ccc2nc(Nc3cccnc3)sc2c1	-1.4	13.8
Cc1cc(N)nc(N2CCC(N3CCOCC3)CC2)n1	9.5	48.9*
Cc1cc(-c2cccc3cnc(Nc4ccc(-n5cnc(C)n5)cc4)nc23)ccn1	2.9	-14.1
COCCNc1cc(-c2ccccc2)nc(-c2ccncc2)n1	nt	-6.9
c1ccc2[nH]c(CNc3nc(Nc4ccncc4)nc4c3ncn4C3CCCCC3)nc2c1	-4.7	8.8
CC(C)(C)c1ncn(-c2ccc(Nc3nccc(-c4cn[nH]c4)n3)cc2)n1	0.3	17.7
CCS(=O)(=O)n1cc(NC(=O)C2CC(c3ccccc3O)=NO2)cn1 (stereo not drawn)	-10.1	-6.8
NC(=O)c1ccccc1Nc1cc(NC(=O)Cc2ccc(CN3CCOCC3)cc2)ncc1Cl	23.4	41.6
Oc1ccc(CCNc2nc(Nc3ccncc3)nc3nc[nH]c23)cc1	-70.8	50.9*
CC(C)N(CCNc1nc(N2CCC(N3CCOCC3)CC2)nc2c1ncn2CCN1CCCC1=O)C(C)C	-5.4	-3.1
O=C(Nc1ccc2[nH]ncc2c1)C1CCCN1C(=O)NCc1ccc(Br)cc1 (stereo not drawn)	7.2	-7.4
O=C1CCCN1CCn1cnc2c(NC3CC3)nc(Nc3ccncn3)nc21	-2.2	5.9
Oc1cccc2[nH]ccc12	nt	19.7
Cc1c(-c2cnn(C)c2)ccc2cnc(Nc3ccc(-n4cnc(N5CCOCC5)n4)cc3)nc12	-66.0	59.6*
O=C(c1cccc(Nc2ccc3[nH]ncc3c2)n1)N1CCOCC1	-1.4	47.7*
COc1cc(Nc2ncc(C)c(Nc3ccccc3)n2)cc(OC)c1OC	14.9	73.1*
COc1ccc(-c2nc(C)cc(NC3CCN(Cc4ccccc4)CC3)n2)cn1	3.0	-1.1
SMILES	ASK1 inh	ULK1 primary
COc1ccc(CCNc2nc(Nc3ccc4ncccc4c3)ncc2C)cc1	-4.2	32.1
CCOC(=O)c1c(-c2cnn(C)c2)ccc2cnc(Nc3ccc(-n4cnc(N5CCOCC5)n4)cc3)nc12	-8.2	59.9*
CCCC(=O)Nc1ccc2c(c1)OCC(C)(C)C(=O)N2CC	nt	2.2
O=C(N/N=C\c1ccc(-c2ccc([N+](=O)[O-])cc2)o1)c1cnccn1	nt	-3.0
FC(F)(F)c1ccc(Nc2nc(NCc3cccc(C(F)(F)F)c3)c3ncn(C4CCCCC4)c3n2)cc1	6.2	-6.6
CN(C)CCOC(c1ccccc1)c1ccc(Br)cc1 (stereo not drawn)	nt	7.1
Fc1cc(-c2ccnc(Nc3ccc(N4CCOCC4)cc3)n2)cc(N2CCOCC2)c1	33.1	5.3
CCN(CC)C(=O)C1CCCN(c2nc(NCCN3CCOCC3)c3ncn(-c4ccsc4)c3n2)C1 (stereo not drawn)	-23.0	-9.6
Nc1c(N=Nc2ccc(-c3ccc(N=Nc4cc(S(=O)(=O)O)c5ccccc5c4N)cc3)cc2)cc(S(=O)(=O)O)c2ccccc12	nt	55.8*
NC(=O)c1ccccc1Nc1cc(NC(=O)Cc2ccc(CN3CCOCC3)cc2)ncc1C(F)(F)F	28.5	62.9*
O=C(NCc1cccnc1)c1ccnc(-c2cccs2)c1	15.5	-2.7
FC(F)(F)c1ccc(Nc2cc(Nc3ccccc3)ncn2)cc1	-4.0	4.4
NC(=O)c1cccnc1	nt	-13.3
O=C(Cc1ccc2c(c1)OCO2)Nc1cc(Nc2ccccc2-c2nn[nH]n2)c(C(F)(F)F)cn1	18.5	-4.6
OC1CCC(Nc2nc(Nc3ccccc3)c3ncn(-c4ccccc4)c3n2)CC1 (stereo not drawn)	-1.2	2.8
COc1ccc(-c2ccc(C(=O)Nc3cc(OC)c(OC)c(OC)c3)s2)cn1	-3.0	-14.5
COc1cc2nc(NCCN3CCOCC3)nc(Nc3ccc(N4CCOCC4)cc3)c2cc1OC	3.9	5.5
Cc1cnc(Nc2ccc(-n3ccnc3)cc2)nc1NCCO	-7.5	50.1*
O=C1C=C(c2cccc([N+](=O)[O-])c2)C(=O)N1c1ccc(Br)cc1	nt	11.2
FC(F)(F)c1ccc(Nc2nc(NCc3cccc(C(F)(F)F)c3)c3[nH]cnc3n2)cc1	-8.5	-12.6
c1cc(NC2CC2)nc(N2CCN(Cc3ccc4c(c3)OCO4)CC2)n1	-18.4	-9.7
COc1cc(Nc2cc(Nc3ccccc3C(N)=O)ccn2)ccc1N1CCOCC1	-4.6	5.0
CC(C)n1c(-c2ccccc2)nc2c(Nc3ccc(Oc4ccccc4)cc3)ncnc21	0.0	-2.7
Cc1nc(Nc2ccccc2)cc(-c2cncc(-c3ccccc3)c2)n1	nt	-0.2
O=S(=O)(O)c1ccccc1O	nt	-2.8
SMILES	ASK1 inh	ULK1 primary
O=C(Cc1cn(-c2ccc(Nc3ccccc3)nn2)c2ccccc12)NCc1cccc(C(F)(F)F)c1	2.2	-2.1
CNC(=O)c1cc(F)ccc1Nc1cc(Nc2ccc3c(c2)NC(=O)C3)ncc1C(F)(F)F	1.2	63.9*
O=C(c1cccc(Nc2nccc(-c3ccc4c(=O)[nH]c(C5CC5)nc4c3)n2)c1)N1CCCC1	-17.2	65.2*
Cn1ccc2cc(-c3cc(Nc4ccccc4)nc(N)n3)ccc21	9.6	2.6
COc1cccc(CN(CCN(C)C)C(=O)c2cn3ccc(-c4cn[nH]c4)cc3n2)c1	-0.8	6.1
O=C(NCc1ccccc1)c1csc(N2CCN(Cc3ccc4c(c3)OCO4)CC2)n1	-6.3	-0.4
CCCNC(=O)c1ccnc(NCCCN2CCCC2=O)c1	-36.0	60.5*
Cc1ncn(-c2ccc(Nc3ncc4cccc(-c5nc6ccccc6s5)c4n3)cc2)n1	28.2	-4.8
CNC(=O)c1ccccc1Nc1cc(NC(=O)Cc2cccc(OC)c2)ncc1C(F)(F)F	2.0	55.1*
O=C(Nc1cccc(F)c1N1CCC2(CC1)OCCO2)c1ccc(Br)o1	-10.7	-9.5
CC(=O)Nc1ccc(NC(=O)Cc2cn(-c3ccc(NCCCN4CCCC4=O)nn3)c3ccccc23)cc1	5.2	43.9*
CC(C)n1cnc2c(Nc3ccc(N4CCOCC4)cc3)nc(Nc3ccccc3)nc21	14.6	55.7*
FC(F)(F)c1ccc(Cn2cnc3c(NCc4ccccc4)nc(-c4csc5ccccc45)nc32)cc1	4.6	-12.1
Oc1c(Cl)cc(Cl)cc1Sc1cc(Cl)cc(Cl)c1O	nt	83.8*
O=C(Nc1ccc(N2CCOCC2)cc1)c1cnc(N2CCOCC2)s1	4.0	44.8*
CC(C)n1cnc2c(NCCOc3ccccc3)nc(N3CCC(N4CCOCC4)CC3)nc21	-2.1	9.3
Cc1cccc2c1NC(=O)C21OCCCO1	nt	-4.8
OCCNc1nc(Nc2cnccn2)nc2c1ncn2-c1ccccc1	7.5	13.9
CN1CCN(c2ccc(-c3ccc(C(=O)Nc4ccc(N5CCOCC5)cc4)s3)cc2)CC1	-22.6	-76.5
CN1CCN(CCNC(=O)c2cccc(CN(C(=O)c3nc4ccc(-c5cn[nH]c5)cc4s3)C3CC3)c2)CC1	-36.7	53.4*
